# Screening results from PubChem.
# Hits are enriched below; roughly 12% of the tested compounds scored in any of these assays.
# BAZ2B block: BAZ2B (human) inhibition; Q9UIF8; Potency, µM (doses to about 114 µM), for inactives: at the top dose activity change, negative = inhibition, hits mostly inhibitors; 4.4% of 360,000 active; AlphaScreen BAZ2B-H3K14Ac peptide displacement; also: % is scaled to controls: 0 for no effect and ±100 for the full control effect; nearly all actives have a fitted effect of over 60% in size
#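 Multi-concentration screen (max 110 uM) measuring displacement of acetylated histone H3 peptide from BAZ2B by AlphaScreen, using 50 nM protein, 50 nM peptide and 10 ug/mL streptavidin donor plus Ni-chelate acceptor beads.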
# G9a block: inhibitors of human histone lysine methyltransferase G9a. G9a H3K9 monomethylation, AlphaScreen, 2 h. Potency, µM (titrated, usually from 102 µM), for the others: at the top dose activity, negative = inhibition, actives largely listed as inhibitors. 8.8% of 350,000 active; also: % is scaled to controls: 0 for no effect and ±100 for the full control effect; nearly all actives have a fitted effect of over 75% in size
#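 Quantitative HTS format: methyltransferase activity on a biotin-tagged H3K9 peptide is measured by AlphaScreen, using a rabbit anti-monomethyl-H3K9 antibody with streptavidin donor and anti-IgG acceptor beads. Final levels are 20 nM enzyme, 500 nM peptide, 20 uM SAM; 2 h RT.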
# Sfp inh: inhibitors of Bacillus subtilis Sfp phosphopantetheinyl transferase; Q9F4F7; Biochemical Sfp PPTase activity, qHTS; Potency, µM, without a hit: largest response in the series, negative = inhibition, usual class: inhibitors; 3.5% of 310,000 active; AID 1490;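 also: the enzyme is Sfp with the accession as filed and its product quenches rhodamine fluorescence; 0% = enzyme reaction without inhibitor and -100% = no enzyme wells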
#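 Step 1, compound plus 15 nM Sfp-PPTase, 15 min, room temperature. Step 2, add rhodamine-CoA (5 uM) and BHQ-2-YbbR (12.5 uM). Step 3, read 525/598 nm fluorescence at 0 and 30 min.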
# HP1b binding inh: blocks HP1-beta chromodomain binding to methylated histone tails | P83916 | AlphaScreen HP1-beta / biotin-H3K9me3 peptide binding | Potency, µM (highest dose often 114 µM), for the others: at the highest dose activity change, negative = inhibition, usual class: inhibitors | 0.56% of 390,000 active | AID 540317; also: nearly all actives have a fitted effect of over 70% in size
#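 AlphaScreen: HP1-beta (50 nM) preformed 30 min with biotin-H3(1-18)K9me3 peptide (50 nM) in PBS pH 7.4, 0.01% Tween-20. Compound added for 30 min at RT, then streptavidin donor/nickel chelate acceptor beads (10 ug/mL) for 30 min.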
# JMJD2A Tudor: inhibitors of human JMJD2A Tudor domain. AlphaScreen JMJD2A-Tudor / H3K4me3 peptide binding. Potency, µM (titrated, usually from 114 µM), for the others: at the top dose activity change, negative = inhibition, most hits filed as inhibitors. 4.4% of 390,000 active; also: % is scaled to controls: 0 for no effect and ±100 for the full control effect; nearly all actives have a fitted effect of over 50% in size
# An asterisk follows results filed as active; u = inconclusive; x = no result shown; ! = not active in a repeat; [ ] = dose if it differs, or a comment. Calls follow the shape of the dose curve; as a rule, active = well fitted curve in the direction sought with a large enough effect; inconclusive = small, poorly fitted or top-dose-only effect, or another doubt; inactive = no such curve, though single readings can be large; an effect the other way counts as inactive or inconclusive. Potency is read from the fitted curve at half-maximal effect.
SMILES,BAZ2B block,G9a block,Sfp inh,HP1b binding inh,JMJD2A Tudor
CCOC(=O)CN1C(=O)S/C(=C\c2ccc(-c3ccc(C(=O)O)c(Cl)c3)o2)C1=O,u,50µM*,50µM*,-13%,79µM*
CCOC(=O)N1CCc2c(sc(NCc3sccc3C)c2C(=O)Nc2ccccc2OCC)C1,-23%,8.9µM*,x,7%,u
O=C1c2ccccc2C(=O)N1CCSc1ncn[nH]1,49%,-9%[59 µM],-8%,42%,-2%
CCOc1ccccc1N1CCN(C(=O)c2ccccc2SCC(=O)N2CCCC2)CC1,-20%,u,7%,57%,-10%
CC(=O)N1CCCc2cc(S(=O)(=O)N3CCC(C(=O)NCc4ccccc4)CC3)ccc21,3%,6%[59 µM],x,21%[57 µM],-5%
COc1ccccc1-c1nccc(NCc2cccc(C)c2)n1,x,x,-3%,x,x
Cc1sc2ncnc(N/N=C/c3ccccc3O)c2c1C,35µM*,65%[59 µM],-4%,-6%,u
O=C1C(=O)c2ccc(-c3ccccc3)cc2-c2ccccc21,-5%,u,1%,22%,-8%
CC(C)OC(=O)c1c(N)sc2c1CCCC2,x,x,x,-36%,u
CC1=C(C(=O)OC(C)C)C(c2cccs2)N2C(=O)C(C)SC2=N1 (stereo unspecified),2%,2%,15%,15%,79µM*
CCN1CCN(C(=O)/C=C/c2cccc(Cl)c2)CC1,-2%,x,-3%,38%,-13%
CCC(=O)Nc1ccc(C(=O)CSc2nnc(-c3ccccc3F)n2C2CC2)cc1,-2%,u,5%,31%,-11%
COC(=O)c1cc(C)c(C)cc1NC1OC(CO)C(O)C1O (stereo unspecified),x,x,x,29%,0%
Cc1ccc(-c2c(C)c(-c3ccc(F)cc3)nc(N)c2C#N)o1,20%,13µM*,18µM*,40%,6%
Cc1nc2cc(-c3ccsc3-n3c(C)ccc3C)[nH]n2c(=O)c1Cl,50µM*,u,u,-19%,u
Cc1cccc2sc(NC(=O)C3=NN(c4ccccc4)C(=O)CC3)nc12,-3%,50µM*,-2%,36%,-7%
COc1ccc(-c2n[nH]c(=S)n2-c2ccc(C)cc2)cc1OC,-14%,4µM*,u,27%,6.3µM*
COc1ccc(/C=N/c2sc3c(c2C#N)CCN(Cc2ccccc2)C3)c(O)c1,-9%,14%[59 µM],15%,x,x
CO[C@@H]1/C=C\CC(=O)N[C@@H](C)C(=O)OC[C@H](NS(=O)(=O)c2ccc(C)cc2)[C@H](C)/C=C\CC(=O)OC[C@H]1C,x,x,29%,x,x
Cc1ccc(OCCNC(=O)/C=C/c2ccco2)cc1C,-32%,x,10µM*,3%,-22%
Cc1sc(NCc2ccccc2)nc1-c1ccccc1,x,x,x,5%,u
CC(C)Cc1nn2c(=O)cc(COC(=O)c3cccc(NS(C)(=O)=O)c3)nc2s1,-2%,5%[59 µM],x,19%,-19%
COc1ccccc1N1CCN(C(=O)c2sc3nc(-c4ccc(F)cc4)cn3c2C)CC1,u,28µM*,6%,6%,-32%
Cc1ccc(-c2cc(C(=O)N3CCN(c4ccc(O)cc4)CC3)c3ccccc3n2)cc1,x,x,x,u,28µM*
O=C(COC(=O)c1ccc(O)cc1)Nc1ccccc1,-2%,21%[0.501 µM],8%,64%,-6%
CCCSC1=N/C(=C\C=C\c2ccco2)C(=O)S1,11µM*,14µM*,32µM*,35µM*,16µM*
O=c1cc(C(F)(F)F)[nH]c2ccccc12,2%,-33%,16%,51%,0%
O=c1cc(O)nc(-c2ccc(Cl)cc2)s1,-36%,28µM*,18µM*,-12%,-18%
COc1ccc(C(CCN2CCN(c3ccccc3)CC2)c2c(O)cc(OC)cc2OC)cc1 (stereo unspecified),28µM*,3%[12.7 µM],1%,-23%,16µM*
